Measurements published in article PMC11062922 (Nature Chemical Biology, 2023).

Tested on: PIP4K2C
Design: species or system human, MV4-11 + K-562 + COLO205 + SK-N-BE2 + OVCAR-8
Settings: read-out: apparent Kd; compound concentrations:100 nM and 1000 nM (sheet 'Samples'); n = 1

Compound	potency estimated from few doses
O=C1NC(=O)C(N2CCc3ccccc32)=C1c1ccccc1Cl [SB-373598]	1.02 µM
Cl.Cl.NCC(C(=O)Nc1cc(Br)c(-c2ccnc3[nH]ccc23)s1)c1ccccc1.NCC(C(=O)Nc1cc(Br)c(-c2ccnc3[nH]ccc23)s1)c1ccccc1 (stereo not drawn) [GSK1269851A]	1.93 µM
CC(C)N1CCC(n2cnc(-c3ccc(F)cc3)c2-c2ccnc(N)n2)CC1 [SB-223132]	1.2 µM
Cc1ccc2c(-c3ccncc3)c(-c3ccc(F)cc3)nn2c1.Cl [GW461484A]	1.56 µM

Tested on: PKN1
Design: species or system human, MV4-11 + K-562 + COLO205 + SK-N-BE2 + OVCAR-8
Settings: read-out: apparent Kd; compound concentrations:100 nM and 1000 nM (sheet 'Samples'); n = 1

Compound	potency estimated from few doses
NCCNS(=O)(=O)c1ccc(-c2ccnc3[nH]ccc23)cc1 [GSK977617A]	0.485 µM
O=C1NC(=O)C(N2CCc3ccccc32)=C1c1ccccc1Cl [SB-373598]	1.18 µM
Cl.Cl.NCC(C(=O)Nc1cc(Br)c(-c2ccnc3[nH]ccc23)s1)c1ccccc1.NCC(C(=O)Nc1cc(Br)c(-c2ccnc3[nH]ccc23)s1)c1ccccc1 (stereo not drawn) [GSK1269851A]	1.33 µM
CC(C)N1CCC(n2cnc(-c3ccc(F)cc3)c2-c2ccnc(N)n2)CC1 [SB-223132]	1.44 µM
CCn1c(-c2nonc2N)nc2c(C#CC(C)(C)O)nc(OCCNC)cc21.Cl [GSK949675A]	0.675 µM
CN1C[C@@H]2Cn3c(c(C4=C(c5cn(C)c6ccccc56)C(=O)NC4=O)c4ccccc43)C[C@H]2C1.Cl [RO0320234-001]	1.97 µM
CCn1c(-c2nonc2N)nc2c(C#CC(C)(C)O)nc(OCCN)cc21.CCn1c(-c2nonc2N)nc2c(C#CC(C)(C)O)nc(OCCN)cc21.Cl.Cl [GSK902056A]	0.085 µM
Cc1ccc2c(-c3ccncc3)c(-c3ccc(F)cc3)nn2c1.Cl [GW461484A]	2.01 µM

Tested on: PKN3
Design: species or system human, MV4-11 + K-562 + COLO205 + SK-N-BE2 + OVCAR-8
Settings: read-out: apparent Kd; compound concentrations:100 nM and 1000 nM (sheet 'Samples'); n = 1

Compound	potency estimated from few doses
NCCNS(=O)(=O)c1ccc(-c2ccnc3[nH]ccc23)cc1 [GSK977617A]	0.444 µM
O=C1NC(=O)C(N2CCc3ccccc32)=C1c1ccccc1Cl [SB-373598]	0.566 µM
Cl.Cl.NCC(C(=O)Nc1cc(Br)c(-c2ccnc3[nH]ccc23)s1)c1ccccc1.NCC(C(=O)Nc1cc(Br)c(-c2ccnc3[nH]ccc23)s1)c1ccccc1 (stereo not drawn) [GSK1269851A]	0.863 µM
Cl.NCc1ccc(-c2nc(-c3ccc(Cl)c(O)c3)c(-c3ccncc3)[nH]2)cc1 [SB-476429-A]	0.036 µM
CC(C)N1CCC(n2cnc(-c3ccc(F)cc3)c2-c2ccnc(N)n2)CC1 [SB-223132]	1.01 µM
Cc1cccc(-c2nc(Nc3ccncc3)c3sccc3n2)n1 [GW869641X]	0.0978 µM
CCn1c(-c2nonc2N)nc2c(C#CC(C)(C)O)nc(OCCNC)cc21.Cl [GSK949675A]	0.00248 µM
Cl.ON=C1CCc2cc(-c3nc(C4CCNCC4)[nH]c3-c3ccncc3)ccc21 [SB-614067-R]	0.125 µM
CN1C[C@@H]2Cn3c(c(C4=C(c5cn(C)c6ccccc56)C(=O)NC4=O)c4ccccc43)C[C@H]2C1.Cl [RO0320234-001]	1.5 µM
Cc1ccc2c(-c3ccncc3)c(-c3ccc(F)cc3)nn2c1.Cl [GW461484A]	1.39 µM

Tested on: PLK4
Design: species or system human, MV4-11 + K-562 + COLO205 + SK-N-BE2 + OVCAR-8
Settings: read-out: apparent Kd; compound concentrations:100 nM and 1000 nM (sheet 'Samples'); n = 1

Compound	potency estimated from few doses
NCCNS(=O)(=O)c1ccc(-c2ccnc3[nH]ccc23)cc1 [GSK977617A]	0.584 µM
O=C1NC(=O)C(N2CCc3ccccc32)=C1c1ccccc1Cl [SB-373598]	0.273 µM
Cl.Cl.NCC(C(=O)Nc1cc(Br)c(-c2ccnc3[nH]ccc23)s1)c1ccccc1.NCC(C(=O)Nc1cc(Br)c(-c2ccnc3[nH]ccc23)s1)c1ccccc1 (stereo not drawn) [GSK1269851A]	0.523 µM
CC(C)N1CCC(n2cnc(-c3ccc(F)cc3)c2-c2ccnc(N)n2)CC1 [SB-223132]	0.757 µM
CNC(=O)c1ccccc1Nc1nc(Nc2ccc(N3CCOCC3)cc2)ncc1Cl.Cl [GSK1576028A]	0.0134 µM
CN1C[C@@H]2Cn3c(c(C4=C(c5cn(C)c6ccccc56)C(=O)NC4=O)c4ccccc43)C[C@H]2C1.Cl [RO0320234-001]	0.5 µM
Cc1ccc2c(-c3ccncc3)c(-c3ccc(F)cc3)nn2c1.Cl [GW461484A]	0.428 µM

Tested on: PRKAA1
Design: species or system human, MV4-11 + K-562 + COLO205 + SK-N-BE2 + OVCAR-8
Settings: read-out: apparent Kd; compound concentrations:100 nM and 1000 nM (sheet 'Samples'); n = 1

Compound	potency estimated from few doses
NCCNS(=O)(=O)c1ccc(-c2ccnc3[nH]ccc23)cc1 [GSK977617A]	0.453 µM
O=C1NC(=O)C(N2CCc3ccccc32)=C1c1ccccc1Cl [SB-373598]	0.273 µM
Cl.Cl.NCC(C(=O)Nc1cc(Br)c(-c2ccnc3[nH]ccc23)s1)c1ccccc1.NCC(C(=O)Nc1cc(Br)c(-c2ccnc3[nH]ccc23)s1)c1ccccc1 (stereo not drawn) [GSK1269851A]	0.548 µM
CC(C)N1CCC(n2cnc(-c3ccc(F)cc3)c2-c2ccnc(N)n2)CC1 [SB-223132]	0.631 µM
CNC(=O)c1ccccc1Nc1nc(Nc2ccc(N3CCOCC3)cc2)ncc1Cl.Cl [GSK1576028A]	0.629 µM
CN1C[C@@H]2Cn3c(c(C4=C(c5cn(C)c6ccccc56)C(=O)NC4=O)c4ccccc43)C[C@H]2C1.Cl [RO0320234-001]	0.248 µM
Cc1ccc2c(-c3ccncc3)c(-c3ccc(F)cc3)nn2c1.Cl [GW461484A]	0.773 µM
